According to PubChem BioAssay (EPA / NIEHS):
More than one record can exist for a structure, and the calls need not agree. Calls of active or inactive are those of the source. Rule for the calls: active = hit-call score of the fitted dose curve at least 0.9, where 1 is the maximum; inactive = score below 0.9.

assay: CCTE_Mundy_HCI_Cortical_Synap_Neur_Matur_SynapseCount: CCTE's Synaptogenesis and Neurite Maturation Assay in rat cortical cells for Synapse Count, Mundy Lab (AID 2284218)
Description: CCTE_Mundy_HCI_Cortical_Synap&Neurite_Matur is a multiplexed, cell-based-readout assay that uses rat primary cortical cells with measurements taken at 288.33 hours after chemical dosing in a microplate: 96-well plate.CCTE_Mundy_HCI_Cortical_Synap_Neur_Matur_SynapseCount is one of eight components of the CCTE_Mundy_HCI_Cortical_Synap&Neurite_Matur assay. It measures synaptogenesis and neurite maturation related to number of synapses per neuron using High Content Imaging of fluorescently labelled markers.[…] Using a type of morphology reporter, loss -of-signal activity can be used to understand developmental effects.
Cells are plated onto 96 well plates and allowed 2 hr for attachment to the substrate. At days in vitro (DIV) 5, Cytosine Arabinoside (AraC) is added to arrest glial cell growth. Chemicals are dosed and a media change is performed at DIV 7 of differentiation and is continued through DIV 12 when the experiment is terminated. Cells are fixed with […] and Hoechst Dye. Cells are stained using Millipore Mouse anti-MAP2MAB3418 (1:800) and Millipore Rabbit anti-Synaptophysinsc-1750 (1:250) primary antibodies and Alexa Fluor-488 goat anti-mouse and AlexaFluor-546 goat anti-rabbit secondary antibodies to label neuronal cell nuclei, synapses and neurites. A Cellomics ArrayScan VTi HCS Reader is used for automated image acquisition and analysis of neurite outgrowth.

SMILES | outcome | AC50
O=S(=O)(O)C(F)(F)C(F)(F)C(F)(F)C(F)(F)C(F)(F)C(F)(F)C(F)(F)C(F)(F)F | inactive | –
CC(C)N(C(=O)COc1nnc(C(F)(F)F)s1)c1ccc(F)cc1 | inactive | –
CC1(C)C(C=C(Cl)Cl)C1C(=O)OC(C#N)c1ccc(F)c(Oc2ccccc2)c1 (stereo unspecified) | inactive | 77.9 µM (active)
O=[N+]([O-])/N=C1\NCCN1Cc1ccc(Cl)nc1 | inactive | –
CC1(c2ccc(Oc3ccccc3)cc2)OC(=O)N(Nc2ccccc2)C1=O (stereo unspecified) | – | 40 µM (active)
CCC(C)(C)C(=O)OC1=C(c2ccc(Cl)cc2Cl)C(=O)OC12CCCCC2 | inactive | –
O=S1OCC2C(CO1)C1(Cl)C(Cl)=C(Cl)C2(Cl)C1(Cl)Cl (stereo unspecified) | – | 19.6 µM (active)
CC[C@H](C)[C@H]1O[C@]2(C=C[C@@H]1C)C[C@@H]1C[C@@H](C/C=C(\C)[C@@H](O[C@H]3C[C@H](OC)[C@@H](O[C@H]4C[C@H](OC)[C@@H](O)[C@H](C)O4)[C@H](C)O3)[C@@H](C)/C=C/C=C3\CO[C@@H]4[C@H](O)C(C)=C[C@@H](C(=O)O1)[C@]34O)O2 (tested in a mixture with another compound) | – | 1.41 µM (active)
O=C(O)COc1ccc(Cl)cc1Cl | inactive | –
COP(=O)(OC)OC=C(Cl)Cl | inactive | 9.71 µM (active)
CNC(=O)CSP(=S)(OC)OC | inactive | 50 µM (active)
COP(=S)(OC)Oc1ccc([N+](=O)[O-])cc1 | inactive | –
O=C(O)C(F)(F)C(F)(F)C(F)(F)C(F)(F)C(F)(F)C(F)(F)C(F)(F)F | inactive | –
